A selection: hits, their analogues and other compounds. The true share with any hit is near 0.97%.
TLR9-MyD88 inh – TLR9-MyD88 interaction inhibition; CHO BLA complementation TLR9-MyD88, CCF4 FRET ratio; inhibition, % at 4.98 µM; 340,000 compounds, 0.21% hits;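 active = inhibition above the mean over all tested compounds plus 3 SD, cut at about 21% in these data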
NOD2-RIPK2 inh – blocks binding of human NOD2 to RIPK2. inhibition, % at 4.98 µM. CHO BLA complementation NOD2-RIPK2, CCF4 ratio. 360,000 compounds, 0.38% hits; in the data active = inhibition above about 21%
TLR4 MyD88 comp – inhibitors of human TLR4-MyD88 binding; O00206+Q99836; HeLa CL3-4 TLR4/MyD88 BLA complementation, FRET ratio; inhibition, % at 8.4 µM; 200,000 compounds, 0.18% hits; AID 861; in the data active = inhibition above about 25%
Bfl-1 A1 inh – inhibitors of the anti-apoptotic protein A1, read as caspase activation. MEF A1-2A-BIM cells, Caspase-Glo 3/7 luminescence, 3 h; percent of clofoctol response, vehicle zero. caspase activation, % (test concentration not listed). 330,000 compounds, 0.066% hits;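 active = over half of replicate activation scores above 10%, or exactly half above 10 with the replicate mean above 10; inconclusive = replicate mean below 10 yet half the replicates above 10; inactive = over half of replicates below 10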
NTR1 agonist – activates human neurotensin receptor 1. activation, % at 20 µM. AID 493036. 330,000 compounds, 0.17% hits. P30989. NTR1-U2OS beta-arrestin-GFP spot imaging, agonist mode;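 active = activation at or above 40% of the spot to cytoplasm intensity ratio, with at least 20 cells analyzed; inconclusive = wells under 20 cells, flagged as cytotoxic or low count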
B2AR ag – human beta-2 adrenergic receptor agonism by FAP; response, % (test concentration not listed); AID 504454; 340,000 compounds, 0.43% hits; Am2.2-beta2AR cells, FAP receptor internalization, flow cytometry; P07550;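 active = response above a set limit, near 3 SD of response in nonfluorescent compounds, cut at about 42% in these data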
B2AR ag CP1 – activates human beta-2 adrenergic receptor. shares compounds with B2AR ag. Am2.2-beta2AR cells, FAP surface receptor, flow cytometry; stronger effect = lower value. percent response (surface receptor), % at 10 µM. 1,100 compounds, 25% hits. AID 540358;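 active = surface receptor percent response at or below 58%, roughly 3 SD from nonfluorescent compounds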
FAP fluor counter – fluorescence artifact in beta-2AR agonist FAP counterscreen | calls only at 10 µM | Am2.2 cells, FAP fluorogen flow cytometry; stronger effect = lower value | shares compounds with B2AR ag | 1,100 tested, under 10 active;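 active = percent response below a set limit in fluorescence channel 1 and below 50% in channel 8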
TLR9-MyD88 cf – confirmation of human TLR9-MyD88 binding inhibitors; shares compounds with TLR9-MyD88 inh; CHO TLR9/MyD88 BLA complementation, CCF4 FRET ratio; inhibition, % at 4.98 µM; 680 compounds, 51% hits;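 active = mean inhibition across three repeats above about 21% taken from the earlier screen, limit read from the data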;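 also: blue over green emission ratio reports constitutive TLR9 MyD88 association via BLA complementation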
BLA counter-1 – counter-screen for TLR9-MyD88 inhibitors: non-selective beta-lactamase inhibitors. 680 compounds, 7% hits. CHO-BLA cells, CCF4 FRET ratio, BLA reporter. inhibition, % at 4.98 µM. shares compounds with TLR9-MyD88 inh;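 active = mean inhibition above a 50% cutoff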;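 also: counterscreen of TLR9-MyD88 hits on CMV-driven BLA in CHO-K1 cells; higher means less blue over green ratio so more BLA blockade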
TLR9 CHO cytotox – CHO cell toxicity counter-screen for TLR9-MyD88 inhibitors | 680 compounds, 39% hits | inhibition, % at 4.98 µM | TLR9-MyD88 CHO cells cytotoxicity, luminescence | shares compounds with TLR9-MyD88 inh | AID 588336; in the data active = inhibition above about 11%
NOD2 RIPK2 conf – confirmation of human NOD2-RIPK2 interaction inhibitors | shares compounds with NOD2-RIPK2 inh | CHO cells, NOD2-RIPK2 BLA complementation, CCF4 FRET | inhibition, % at 4.98 µM | 1,200 compounds, 70% hits;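 active = mean inhibition across replicates above a set limit taken from the earlier primary screen, cut at about 21% in these data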
BLA counter-2 – NOD2-RIPK2 counterscreen BLA reporter activity | 1,200 compounds, 57% hits | shares compounds with NOD2-RIPK2 inh | CHO BLA reporter, CCF4 FRET ratio | inhibition, % at 4.98 µM;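 active = mean inhibition above the low-control mean inhibition plus three low-control SD, cut at about 11% in these data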
Each line names hits and unclear results; the compound was inactive in the other large screens (follow-up assays come after a bar, where shown).

CC1=CC2OC3CC4OC(=O)C=CC=CC(=O)OCCC(C)C(O)C(=O)OCC2(CC1O)C4(C)C31CO1 (stereo not drawn)	NOD2-RIPK2 inh 29.3 (no result: TLR4 MyD88 comp, Bfl-1 A1 inh, NTR1 agonist) | NOD2 RIPK2 conf 28.2 | BLA counter-2 inactive
COc1ccc(CC2NCC(O)C2OC(C)=O)cc1 (stereo not drawn)	NOD2-RIPK2 inh 35.3, B2AR ag 110.4 (no result: TLR4 MyD88 comp, Bfl-1 A1 inh, NTR1 agonist) | B2AR ag CP1 20.0 | FAP fluor counter active | NOD2 RIPK2 conf 32.4 | BLA counter-2 inactive
COc1ccc(CC(C)NCCC(c2ccccc2)c2ccccc2)cc1 (stereo not drawn)	none (no result: TLR4 MyD88 comp) | B2AR ag CP1 inactive | FAP fluor counter inactive
CCOc1cc(CNCCc2c[nH]c3ccccc23)cc(Cl)c1OCC	none
CC1=CC2OC3CC4OC(=O)C=CC=CC(C(C)O)OCC(O)C(C)CC(=O)OCC2(CC1O)C4(C)C31CO1 (stereo not drawn)	NOD2-RIPK2 inh 21.7 (no result: TLR4 MyD88 comp, Bfl-1 A1 inh, NTR1 agonist) | NOD2 RIPK2 conf 21.4 | BLA counter-2 inactive
Cc1ccccc1-n1c(O)c(C=Nc2ccc3c(c2)OCO3)c(=O)[nH]c1=O	none
COc1cccc(C(=O)C2CCCN(Cc3cnn(C(C)C)c3)C2)c1 (stereo not drawn)	none
CC(C)n1c(O)c(C2c3cc(Cl)ccc3Oc3[nH]c(=O)n(C(C)C)c(=O)c32)c(=O)[nH]c1=O (stereo not drawn)	B2AR ag 59.0 (no result: TLR4 MyD88 comp, Bfl-1 A1 inh, NTR1 agonist) | B2AR ag CP1 47.6 | FAP fluor counter active
CC(NCc1ccccc1C(F)(F)F)C(O)c1ccccc1 (stereo not drawn)	none | B2AR ag CP1 inactive | FAP fluor counter inactive
CC(=O)[C@@]1(O)CCC2C3CC=C4C[C@@H](O)CC[C@]4(C)C3CC[C@@]21C (stereo partly drawn)	none (no result: TLR4 MyD88 comp)
CC(=O)c1c(O)n(-c2cccc(Cl)c2)c(=O)[nH]c1=O (tested in a mixture with another compound)	none (no result: TLR4 MyD88 comp)
CC(NCc1ccccc1Cl)C(O)c1ccccc1 (stereo not drawn)	none | B2AR ag CP1 inactive | FAP fluor counter inactive
COc1ccc(CNCC(=O)N2CCC3(CC2)OCCO3)cc1	none
CCC(=O)Nc1ccc(Cl)c(Cl)c1	none (no result: TLR4 MyD88 comp, Bfl-1 A1 inh, NTR1 agonist)
C(=N\NC1=NCCCCC1)/c1c[nH]c2ccccc12	none (no result: TLR4 MyD88 comp)
COc1ccc(OC)c2c1CCC1NCCOC21 (stereo not drawn)	none | B2AR ag CP1 inactive | FAP fluor counter inactive
COc1ccc(OC)c([C@@H](O)[C@H](C)NC(C)(C)C)c1	none | B2AR ag CP1 inactive | FAP fluor counter inactive
Nc1cc(Cl)c2nonc2c1[N+](=O)[O-]	TLR9-MyD88 inh 52.2, NOD2-RIPK2 inh 73.6, B2AR ag 72.7 (no result: NTR1 agonist) | TLR9-MyD88 cf 47.9 | BLA counter-1 inactive | TLR9 CHO cytotox 97.2 | NOD2 RIPK2 conf 75.6 | BLA counter-2 21.4
COc1cc(C=C2C(=O)NC(=O)NC2=O)ccc1OCc1ccc([N+](=O)[O-])cc1	none (no result: Bfl-1 A1 inh, NTR1 agonist)
N#CC1=C(N)Oc2c(c(=O)oc3ccccc23)C1c1ccncc1 (stereo not drawn)	none
CCc1cc(=O)oc2cc(OCC(=O)N3C[C@H]4C[C@@H](C3)c3cccc(=O)n3C4)ccc12	none (no result: TLR4 MyD88 comp)
CC(O)C1C=CC=CC(=O)OC2CC3OC4C5OC5(C)CCC4(COC(=O)C4OC4(C)C(O)CO1)C2(C)C31CO1 (stereo not drawn)	NOD2-RIPK2 inh 29.5 (no result: TLR4 MyD88 comp, Bfl-1 A1 inh, NTR1 agonist) | NOD2 RIPK2 conf 20.9 | BLA counter-2 inactive
Cc1ccc(-c2nc3ccc(Cl)cc3n2OC(=O)N(C)C)cc1	none
CCOC(=O)c1c(-n2c(C)cc(C=C3C(=O)NC(=S)NC3=O)c2C)sc2c1CCCC2	none
CCC1(C)OC(c2ccccc2)=C/C(=C/C=C2C(=O)NC(=O)NC2=O)O1 (stereo not drawn)	TLR9-MyD88 inh 33.2 (no result: Bfl-1 A1 inh, NTR1 agonist) | TLR9-MyD88 cf 24.8 | BLA counter-1 inactive | TLR9 CHO cytotox inactive
N#CC1=C(N)Oc2c(c(=O)sc3ccccc23)C1c1cccnc1 (stereo not drawn)	NOD2-RIPK2 inh 21.8 | NOD2 RIPK2 conf inactive | BLA counter-2 inactive
COc1cc(/C=C/[N+](=O)[O-])ccc1O	NOD2-RIPK2 inh 42.0 | NOD2 RIPK2 conf 44.4 | BLA counter-2 inactive
CC(NCc1ccc(Cl)c(Cl)c1)C(O)c1ccccc1 (stereo not drawn)	none | B2AR ag CP1 inactive | FAP fluor counter inactive
CCn1c(=N)n(Cc2ccccc2F)c2ccccc21	none
COc1ccc2c(c1)C1OCCNC1CC2 (stereo not drawn)	none (no result: TLR9-MyD88 inh, TLR4 MyD88 comp, Bfl-1 A1 inh, NTR1 agonist, B2AR ag)
CCCCCCn1c(O)c(C=Nc2c(C)n(C)n(-c3ccccc3)c2=O)c(=O)[nH]c1=O	B2AR ag 48.5 | B2AR ag CP1 47.7 | FAP fluor counter inactive
COc1cc(/C=C(/C)[N+](=O)[O-])ccc1OCc1ccccc1Cl	TLR9-MyD88 inh 34.0, NOD2-RIPK2 inh 81.0, Bfl-1 A1 inh inconclusive, B2AR ag 48.0 | TLR9-MyD88 cf 33.8 | BLA counter-1 inactive | TLR9 CHO cytotox 98.9
COC(=O)[C@@]1(Cc2ccc(F)cc2)[C@H]2c3cc(C(=O)N(C)C)[nH]c3C[C@H]2CN1C(=O)c1ccccc1	none
COc1ccc2c3c([nH]c2c1)C(C)=NCC3	none
CC1=NCCc2c1[nH]c1cc(O)ccc21	TLR9-MyD88 inh 32.1, NOD2-RIPK2 inh 54.2 (no result: TLR4 MyD88 comp) | TLR9-MyD88 cf 26.1 | BLA counter-1 inactive | TLR9 CHO cytotox inactive | NOD2 RIPK2 conf 49.5 | BLA counter-2 51.2
